Measured values: PubChem BioAssay (NCATS)
Records with an inconclusive call do not appear. Activity calls are given as the source filed them. Unless noted, calls come from the whole dose curve. Bridge positions count the residues as written; N and C are the ends. Square brackets hold non-standard residues; d marks the D form. Peptide text beside a SMILES is read from it. hArg = N=C(N)NCCCC[C@H](N)C(=O)O; Mpa = O=C(O)CCS

Columns and labels:
[1] = qHTS for Inhibitors of the Functional Ribonucleoprotein Complex (vRNP) of Lassa (LASV) Arenavirus: LASV Primary Screen - GLuc reporter signal (AID 1347082; calls by dose curve; tested in HEK293 reporter line; note: nearly all actives have a fitted effect of over 60% in size)
[2] = qHTS for Inhibitors of the Functional Ribonucleoprotein Complex (vRNP) of Lassa (LASV) Arenavirus: Viability assay - alamar blue signal for LASV Primary Screen (AID 1347083; calls by dose curve; tested in HEK293 reporter line; note: nearly all actives have a fitted effect of over 80% in size)
[3] = qHTS for Inhibitors of the Functional Ribonucleoprotein Complex (vRNP) of Lymphocytic Choriomeningitis Arenaviruses (LCMV): Viability assay - alamar blue signal for LCMV Primary Screen (AID 1347085; calls by dose curve; tested in HEK293 reporter line; note: nearly all actives have a fitted effect of over 80% in size)
[4] = biological target: Nucleoprotein (Lymphocytic choriomeningitis virus (strain Armstrong)) (UniProt P09992); experiment: qHTS for Inhibitors of the Functional Ribonucleoprotein Complex (vRNP) of Lymphocytic Choriomeningitis Arenaviruses (LCMV): LCMV Primary Screen - GLuc reporter signal (AID 1347086); note: nearly all actives have a fitted effect of over 70% in size
% is set by controls: 0 for no effect and ±100 for the full control effect.
Note: series mostly up to about 57 µM.

Nucleoprotein (Lymphocytic choriomeningitis virus (strain Armstrong)), sequence (P09992 whole entry, looked up): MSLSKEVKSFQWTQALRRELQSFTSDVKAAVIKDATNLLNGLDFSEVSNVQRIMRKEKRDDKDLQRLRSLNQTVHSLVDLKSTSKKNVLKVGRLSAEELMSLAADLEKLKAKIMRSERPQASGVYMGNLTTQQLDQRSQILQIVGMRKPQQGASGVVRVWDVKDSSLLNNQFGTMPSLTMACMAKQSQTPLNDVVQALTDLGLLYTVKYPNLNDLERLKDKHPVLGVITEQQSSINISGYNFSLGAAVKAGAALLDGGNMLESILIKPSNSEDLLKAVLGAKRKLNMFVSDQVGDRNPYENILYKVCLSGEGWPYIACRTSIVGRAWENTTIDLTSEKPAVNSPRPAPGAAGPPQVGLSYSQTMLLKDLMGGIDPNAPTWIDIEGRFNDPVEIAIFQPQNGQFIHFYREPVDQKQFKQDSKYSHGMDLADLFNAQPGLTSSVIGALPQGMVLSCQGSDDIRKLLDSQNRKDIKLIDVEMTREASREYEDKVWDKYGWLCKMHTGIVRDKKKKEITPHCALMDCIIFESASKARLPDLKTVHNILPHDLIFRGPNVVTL

CCCC(=O)O[C@]1(C(=O)CCl)[C@@H](C)C[C@H]2[C@@H]3CCC4=CC(=O)C=C[C@]4(C)[C@@]3(F)C(=O)C[C@@]21C
inactive: Potency [1] | Potency [2] | Potency [3] | Potency [4]

Cl/C(=C\n1cncn1)c1ccc(Cl)cc1Cl
inactive: Potency [1] | Potency [2] | Potency [3] | Potency [4]

O=C1c2ccccc2S(=O)(=O)N1CCCCN1CCN(c2ncccn2)CC1
inactive: Potency [1] | Potency [2] | Potency [3] | Potency [4]

C[N+]12CCC(CC1)C(OC(=O)C(O)(c1ccccc1)c1ccccc1)C2 (centres undefined)
inactive: Potency [1] | Potency [2] | Potency [3] | Potency [4]

CCOC(=O)c1ccc(NC(=O)CN2CCCCC2)cc1
inactive: Potency [1] | Potency [2] | Potency [3] | Potency [4]

CC(C)Cn1cnc2c1c(=O)n(C)c(=O)n2C
inactive: Potency [1] | Potency [2] | Potency [3] | Potency [4]

CCn1cc(C(=O)O)c(=O)c2cc(F)c(N3CCNCC3)nc21
inactive: Potency [1] | Potency [2] | Potency [3] | Potency [4]

CCCN(CCC)C(=O)C(CCC(=O)OCCCN1CCN(CCOC(=O)Cc2c(C)n(C(=O)c3ccc(Cl)cc3)c3ccc(OC)cc23)CC1)NC(=O)c1ccccc1 (centres undefined)
inactive: Potency [1] | Potency [2] | Potency [3] | Potency [4]

COc1ccc(CN(CCN(C)C)c2ncccn2)cc1
inactive: Potency [1] | Potency [2] | Potency [3] | Potency [4]

CCNC(=O)NCc1cccc(Cl)c1
inactive: Potency [1] | Potency [2] | Potency [3] | Potency [4]

Oc1cccc2[nH]ccc12
inactive: Potency [1] | Potency [2] | Potency [3] | Potency [4]

O=C(CCC1CCN(Cc2ccccc2)CC1)c1ccc2c(c1)NCCCC2
inactive: Potency [1] | Potency [2] | Potency [3] | Potency [4]

CCN(CC)CCOCCOC(=O)C1(c2ccccc2)CCCC1
inactive: Potency [1] | Potency [2] | Potency [3] | Potency [4]

C[C@@H](CN(C)C)CN1c2ccccc2Sc2ccccc21
inactive: Potency [1] | Potency [2] | Potency [3] | Potency [4]

c1ccc2[nH]c(-c3cscn3)nc2c1
inactive: Potency [1] | Potency [2] | Potency [3] | Potency [4]

CC(C)NCCCC1(C(N)=O)c2ccccc2-c2ccccc21
inactive: Potency [1] | Potency [2] | Potency [3] | Potency [4]

COCCc1ccc(OCC(O)CNC(C)C)cc1 (centres undefined)
inactive: Potency [1] | Potency [2] | Potency [3] | Potency [4]

CCc1nnc(NS(=O)(=O)c2ccc(N)cc2)s1
inactive: Potency [1] | Potency [2] | Potency [3] | Potency [4]

C[C@]12CCC(=O)C=C1CC[C@@H]1[C@@H]2CC[C@@]2(C)[C@H]1CC[C@]2(O)C(=O)CO
inactive: Potency [1] | Potency [2] | Potency [3] | Potency [4]

COc1nc(C)nc(Cl)c1NC1=NCCN1
inactive: Potency [1] | Potency [2] | Potency [3] | Potency [4]

C[C@@H](O)[C@H]1C(=O)N2C(C(=O)O)=C([C@H]3CCCO3)S[C@H]12
inactive: Potency [1] | Potency [2] | Potency [3] | Potency [4]

O=c1ccc2ccccc2o1
inactive: Potency [1] | Potency [2] | Potency [3] | Potency [4]

CCCc1ncc(C[n+]2ccccc2C)c(N)n1
inactive: Potency [1] | Potency [2] | Potency [3] | Potency [4]

CCCCCOc1ccccc1/C(=C\SC)n1ccnc1
inactive: Potency [1] | Potency [2] | Potency [3] | Potency [4]

COc1ccc(CN(CCN(C)C)c2ccccn2)cc1
inactive: Potency [1] | Potency [2] | Potency [3] | Potency [4]

Cc1ccc(O)cc1
inactive: Potency [1] | Potency [2] | Potency [3] | Potency [4]

C[C@]12CCC(=O)C=C1[C@@H]1C[C@@H]1[C@H]1[C@@H]3[C@@H]4C[C@@H]4[C@@]4(CCC(=O)O4)[C@@]3(C)CC[C@@H]12
inactive: Potency [1] | Potency [2] | Potency [3] | Potency [4]

O=C(O)c1cn(-c2ccc(F)cc2)c2cc(N3CCNCC3)c(F)cc2c1=O
inactive: Potency [1] | Potency [2] | Potency [3] | Potency [4]

CN1CCCCC1CCN1c2ccccc2Sc2ccc(S(C)=O)cc21 (centres undefined)
inactive: Potency [1] | Potency [2] | Potency [3] | Potency [4]

C[C@@H]1CC[C@@]2(OC1)O[C@H]1C[C@H]3[C@@H]4CC[C@H]5C[C@@H](O)CC[C@]5(C)[C@H]4CC(=O)[C@]3(C)[C@H]1[C@@H]2C
inactive: activity change, negative = inhibition [1] -9.4% [at 5.82 µM] | activity change, negative = reduced viability [2] -7.37% [at 5.82 µM] | activity change, negative = lower viability [3] -0.186% [at 5.82 µM] | activity change, negative = inhibition [4] 19.7% [at 5.82 µM]

CNCCC(Oc1ccccc1OC)c1ccccc1 (centres undefined)
inactive: Potency [1] | Potency [2] | Potency [3] | Potency [4]

NC(=O)[C@@H]1CSSCCC(=O)N[C@@H](CCCCN=C(N)N)C(=O)NCC(=O)N[C@@H](CC(=O)O)C(=O)N[C@@H](Cc2c[nH]c3ccccc23)C(=O)N2CCC[C@H]2C(=O)N1 ([Mpa][hArg]GDWPC-NH2; disulfide 1-7)
inactive: Potency [1] | Potency [2] | Potency [3] | Potency [4]

O=C1Nc2cc(Cl)ccc2Oc2ccccc21
inactive: Potency [1] | Potency [2] | Potency [3] | Potency [4]

C[C@@H](O)[C@H](N)C(=O)O
inactive: Potency [1] | Potency [2] | Potency [3] | Potency [4]

CC(C)[C@@H]1CC[C@@H](C)CC1=O
inactive: Potency [1] | Potency [2] | Potency [3] | Potency [4]

C[N+](C)(C)CC[N+]1(C)Cc2c(Cl)c(Cl)c(Cl)c(Cl)c2C1
inactive: Potency [1] | Potency [2] | Potency [3] | Potency [4]
